Test results published in publication PMC7862700, “An all-to-all approach to the identification of sequence-specific readers for epigenetic DNA modifications on cytosine”.

Key:
Experiment in all cases: DAPPL (digital affinity profiling via proximity ligation, sequencing); 10 mM Tris-HCl pH 7.5, 50 mM NaCl, 1 mM DTT, 4% glycerol, room temperature, 30 min; GST-TFs on glutathione beads, 16-mer random dsDNA library, 0.1% formaldehyde crosslink after washing; high values mean tight binding
FEV = target: T1, FEV (Homo sapiens, UniProt Q99581 1-238); conditions: protein: recombinant; tags: N-terminal GST; dsDNA, one strand shown
T1 sequence: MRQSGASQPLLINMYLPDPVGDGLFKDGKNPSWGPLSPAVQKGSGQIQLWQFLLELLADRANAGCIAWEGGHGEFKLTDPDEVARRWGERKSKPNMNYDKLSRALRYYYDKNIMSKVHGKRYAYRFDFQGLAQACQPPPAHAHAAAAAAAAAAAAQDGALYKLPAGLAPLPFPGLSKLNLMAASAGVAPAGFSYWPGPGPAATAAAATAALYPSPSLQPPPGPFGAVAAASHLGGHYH
Outline: (§1)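 Human transcription factors were made in yeast as GST fusions, captured on glutathione beads and barcoded with DNA. With a tag-only sample included, the pool was incubated with 200 nmole of a random double-stranded 16-mer DNA library in Tris/NaCl/DTT/glycerol buffer at room temperature for 30 min, then crosslinked with 0.1% formaldehyde after washing, ligated by proximity, amplified and sequenced. For binding signal, each hexamer's read frequency for a factor is divided by its frequency for the tag-only sample.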

ETV5 = ETV5 (Homo sapiens, UniProt P41161 1-510); conditions: protein: recombinant; tags: N-terminal GST; dsDNA, one strand shown
Sequence of ETV5 (P41161 whole entry): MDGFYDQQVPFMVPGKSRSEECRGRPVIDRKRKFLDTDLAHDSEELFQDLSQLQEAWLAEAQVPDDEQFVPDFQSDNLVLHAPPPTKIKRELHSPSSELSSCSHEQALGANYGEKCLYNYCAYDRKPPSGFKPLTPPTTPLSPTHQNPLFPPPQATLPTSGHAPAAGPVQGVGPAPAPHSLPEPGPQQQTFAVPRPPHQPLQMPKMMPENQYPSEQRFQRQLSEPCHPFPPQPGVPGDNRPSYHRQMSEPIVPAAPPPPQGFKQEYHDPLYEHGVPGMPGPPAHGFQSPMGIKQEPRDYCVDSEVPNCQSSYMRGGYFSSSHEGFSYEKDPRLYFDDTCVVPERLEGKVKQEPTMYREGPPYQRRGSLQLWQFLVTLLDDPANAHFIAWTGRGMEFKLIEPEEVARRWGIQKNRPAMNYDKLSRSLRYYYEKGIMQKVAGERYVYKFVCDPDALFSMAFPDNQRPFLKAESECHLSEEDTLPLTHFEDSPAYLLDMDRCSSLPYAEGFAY
Outline: as §1

HSF1 = HSF1 (Homo sapiens, UniProt Q00613 1-529); conditions: protein: recombinant; tags: N-terminal GST; chain copies: 3; dsDNA, one strand shown
Sequence of HSF1 (Q00613 whole entry): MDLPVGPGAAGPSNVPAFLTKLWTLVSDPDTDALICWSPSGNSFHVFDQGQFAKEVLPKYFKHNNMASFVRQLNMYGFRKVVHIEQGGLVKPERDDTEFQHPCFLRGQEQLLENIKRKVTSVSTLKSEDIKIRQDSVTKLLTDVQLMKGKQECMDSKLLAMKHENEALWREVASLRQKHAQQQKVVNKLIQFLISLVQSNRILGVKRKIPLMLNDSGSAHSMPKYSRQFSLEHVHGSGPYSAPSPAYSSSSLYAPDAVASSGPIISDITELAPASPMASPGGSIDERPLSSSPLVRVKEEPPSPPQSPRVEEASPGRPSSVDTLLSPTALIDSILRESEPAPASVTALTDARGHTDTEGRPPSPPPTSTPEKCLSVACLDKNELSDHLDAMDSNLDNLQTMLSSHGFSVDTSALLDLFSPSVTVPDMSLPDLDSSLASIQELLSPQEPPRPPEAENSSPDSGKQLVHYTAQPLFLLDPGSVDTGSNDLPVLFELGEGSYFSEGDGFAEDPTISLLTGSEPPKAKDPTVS
Outline: as §1

SPIC = target: T2, SPIC (Homo sapiens, UniProt Q8N5J4 1-248); conditions: protein: recombinant; tags: N-terminal GST; dsDNA, one strand shown
T2 sequence: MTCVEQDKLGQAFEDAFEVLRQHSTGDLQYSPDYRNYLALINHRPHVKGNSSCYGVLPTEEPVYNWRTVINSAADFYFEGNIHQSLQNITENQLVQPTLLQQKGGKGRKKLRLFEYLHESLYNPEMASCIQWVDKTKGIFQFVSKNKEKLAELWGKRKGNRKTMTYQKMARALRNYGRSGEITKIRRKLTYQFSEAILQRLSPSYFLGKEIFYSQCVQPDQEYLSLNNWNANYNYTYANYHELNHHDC
Outline: as §1

ELF4 = ELF4 (Homo sapiens, UniProt Q99607 1-663); conditions: protein: recombinant; tags: N-terminal GST; dsDNA, one strand shown
Sequence of ELF4 (Q99607 whole entry): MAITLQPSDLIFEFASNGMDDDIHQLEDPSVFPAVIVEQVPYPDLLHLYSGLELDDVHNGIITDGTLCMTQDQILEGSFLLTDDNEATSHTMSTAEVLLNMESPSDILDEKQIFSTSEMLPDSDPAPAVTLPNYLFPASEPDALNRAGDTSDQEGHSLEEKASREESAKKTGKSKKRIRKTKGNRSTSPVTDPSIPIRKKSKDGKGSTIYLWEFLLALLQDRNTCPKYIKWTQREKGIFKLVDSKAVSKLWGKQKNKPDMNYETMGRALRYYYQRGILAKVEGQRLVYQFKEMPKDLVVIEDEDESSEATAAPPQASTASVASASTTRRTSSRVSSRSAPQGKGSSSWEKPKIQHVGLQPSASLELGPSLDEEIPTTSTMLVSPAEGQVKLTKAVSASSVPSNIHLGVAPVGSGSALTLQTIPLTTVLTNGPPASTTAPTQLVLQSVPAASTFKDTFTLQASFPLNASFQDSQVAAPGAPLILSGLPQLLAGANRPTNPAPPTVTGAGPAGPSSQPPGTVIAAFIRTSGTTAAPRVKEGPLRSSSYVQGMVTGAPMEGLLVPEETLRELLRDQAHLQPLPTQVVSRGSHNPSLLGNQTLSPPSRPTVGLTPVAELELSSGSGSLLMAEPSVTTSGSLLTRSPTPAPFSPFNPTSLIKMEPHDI
Outline: as §1

ELK4 = target: T3, ELK4 (Homo sapiens, UniProt P28324-2 1-405); conditions: protein: recombinant; tags: N-terminal GST; dsDNA, one strand shown
T3 sequence: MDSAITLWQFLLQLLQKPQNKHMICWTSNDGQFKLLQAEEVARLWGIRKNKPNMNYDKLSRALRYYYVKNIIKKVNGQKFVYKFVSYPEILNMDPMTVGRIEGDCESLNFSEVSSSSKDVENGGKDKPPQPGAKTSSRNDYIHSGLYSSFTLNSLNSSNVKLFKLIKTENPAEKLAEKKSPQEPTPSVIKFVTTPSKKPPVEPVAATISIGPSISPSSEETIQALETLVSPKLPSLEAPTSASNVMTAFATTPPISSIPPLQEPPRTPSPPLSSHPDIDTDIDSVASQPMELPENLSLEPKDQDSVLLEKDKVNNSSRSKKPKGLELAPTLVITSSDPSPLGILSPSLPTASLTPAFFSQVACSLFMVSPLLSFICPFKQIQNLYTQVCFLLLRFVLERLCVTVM
Outline: as §1

ETV2 = target: T4, ETV2 (Homo sapiens, UniProt O00321 1-342); conditions: protein: recombinant; tags: N-terminal GST; dsDNA, one strand shown
T4 sequence: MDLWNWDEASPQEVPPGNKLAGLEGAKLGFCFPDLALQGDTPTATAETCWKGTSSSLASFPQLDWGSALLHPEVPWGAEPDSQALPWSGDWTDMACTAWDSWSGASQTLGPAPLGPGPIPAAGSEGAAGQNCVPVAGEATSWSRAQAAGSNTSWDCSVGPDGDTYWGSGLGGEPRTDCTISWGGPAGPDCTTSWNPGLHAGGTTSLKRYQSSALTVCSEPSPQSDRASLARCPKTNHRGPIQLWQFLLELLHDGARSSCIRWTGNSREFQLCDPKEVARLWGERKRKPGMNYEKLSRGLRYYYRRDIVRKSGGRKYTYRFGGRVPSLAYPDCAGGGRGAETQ
Outline: as §1

ELF3 = target: T5, ELF3 (Homo sapiens, UniProt P78545 1-371); conditions: protein: recombinant; tags: N-terminal GST; dsDNA, one strand shown
T5 sequence: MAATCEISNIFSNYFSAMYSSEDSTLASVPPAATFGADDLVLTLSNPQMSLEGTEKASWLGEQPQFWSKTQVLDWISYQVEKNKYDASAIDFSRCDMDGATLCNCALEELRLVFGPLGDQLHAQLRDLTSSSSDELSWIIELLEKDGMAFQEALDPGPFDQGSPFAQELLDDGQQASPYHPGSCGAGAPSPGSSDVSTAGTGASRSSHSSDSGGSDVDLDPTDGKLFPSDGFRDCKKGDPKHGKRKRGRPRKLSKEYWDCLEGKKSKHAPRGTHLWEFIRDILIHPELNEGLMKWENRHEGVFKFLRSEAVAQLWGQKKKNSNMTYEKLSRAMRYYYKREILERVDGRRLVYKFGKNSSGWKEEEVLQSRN
Outline: as §1

CRX = CRX (Homo sapiens, UniProt O43186 1-299); conditions: protein: recombinant; tags: N-terminal GST; dsDNA, one strand shown
Sequence of CRX (O43186 whole entry): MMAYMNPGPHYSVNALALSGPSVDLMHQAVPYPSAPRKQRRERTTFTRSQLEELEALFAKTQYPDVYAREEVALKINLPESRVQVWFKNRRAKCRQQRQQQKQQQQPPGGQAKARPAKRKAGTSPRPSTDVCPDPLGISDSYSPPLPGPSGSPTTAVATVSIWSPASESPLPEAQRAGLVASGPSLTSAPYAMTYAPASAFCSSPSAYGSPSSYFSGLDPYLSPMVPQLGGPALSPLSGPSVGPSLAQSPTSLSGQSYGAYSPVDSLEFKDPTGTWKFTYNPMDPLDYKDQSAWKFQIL
Outline: as §1

ETV1 = ETV1 (Homo sapiens, UniProt P50549 1-477); conditions: protein: recombinant; tags: N-terminal GST; dsDNA, one strand shown
Sequence of ETV1 (P50549 whole entry): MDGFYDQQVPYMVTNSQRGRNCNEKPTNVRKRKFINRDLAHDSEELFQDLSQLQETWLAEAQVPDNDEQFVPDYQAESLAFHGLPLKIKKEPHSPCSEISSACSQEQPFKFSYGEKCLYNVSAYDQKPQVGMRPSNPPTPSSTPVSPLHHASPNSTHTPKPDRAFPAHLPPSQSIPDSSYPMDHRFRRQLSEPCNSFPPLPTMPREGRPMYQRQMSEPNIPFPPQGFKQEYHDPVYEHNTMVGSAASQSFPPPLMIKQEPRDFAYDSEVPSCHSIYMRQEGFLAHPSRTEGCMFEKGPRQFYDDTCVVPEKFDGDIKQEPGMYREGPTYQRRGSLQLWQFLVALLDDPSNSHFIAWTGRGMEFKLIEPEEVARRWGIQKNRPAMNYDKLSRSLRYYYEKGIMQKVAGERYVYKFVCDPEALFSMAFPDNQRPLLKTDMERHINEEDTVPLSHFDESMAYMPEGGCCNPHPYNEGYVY
Outline: as §1

With ATAACC as the sequence, how does the binding signal (FEV) read?
Its binding signal is 1.22 fold enrichment (6-mer frequency, TF over GST control).

And the binding signal (ETV5)?
Its binding signal is 1.21 fold enrichment (6-mer frequency, TF over GST control).

And the binding signal (HSF1)?
Its binding signal is 1.09 fold enrichment (6-mer frequency, TF over GST control).

And the binding signal (SPIC)?
Its binding signal is 1.05 fold enrichment (6-mer frequency, TF over GST control).

And the binding signal (ELF4)?
The binding signal was 1.23 fold enrichment (6-mer frequency, TF over GST control).

What about the binding signal (ELK4) of the same sequence?
Its binding signal is 1.18 fold enrichment (6-mer frequency, TF over GST control).

And the binding signal (ETV2)?
The binding signal was 1.05 fold enrichment (6-mer frequency, TF over GST control).

What about the binding signal (ELF3) of the same sequence?
Its binding signal is 1.21 fold enrichment (6-mer frequency, TF over GST control).

And the binding signal (CRX)?
The binding signal was 1.27 fold enrichment (6-mer frequency, TF over GST control).

What about the binding signal (ETV1) of the same sequence?
The binding signal was 1.1 fold enrichment (6-mer frequency, TF over GST control).
